{
  "source": "PubChem BioAssay AID2283112",
  "about": "(EPA ToxCast)",
  "target": "rat CYP1A1, Cyp1a1 (gene 24296) (UniProt P00185)",
  "sequence (P00185 whole entry, looked up)": "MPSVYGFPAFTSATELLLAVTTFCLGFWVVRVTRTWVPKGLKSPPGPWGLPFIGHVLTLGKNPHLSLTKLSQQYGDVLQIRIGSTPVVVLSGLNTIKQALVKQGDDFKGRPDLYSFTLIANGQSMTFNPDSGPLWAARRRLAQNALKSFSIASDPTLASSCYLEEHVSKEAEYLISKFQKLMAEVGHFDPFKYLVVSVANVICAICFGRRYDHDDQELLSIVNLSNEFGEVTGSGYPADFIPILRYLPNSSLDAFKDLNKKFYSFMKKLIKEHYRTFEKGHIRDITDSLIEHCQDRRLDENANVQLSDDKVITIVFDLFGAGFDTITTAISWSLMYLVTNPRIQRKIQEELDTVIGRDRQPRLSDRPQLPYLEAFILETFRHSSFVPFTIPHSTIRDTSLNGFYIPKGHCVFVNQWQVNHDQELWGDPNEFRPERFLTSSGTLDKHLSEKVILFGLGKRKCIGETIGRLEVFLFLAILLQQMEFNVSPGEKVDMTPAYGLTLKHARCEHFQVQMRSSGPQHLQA",
  "experiment": "NVS_ADME_rCYP1A1: NovaScreen (NVS) CYP450-related Enzyme Activity (ADME) Assay for rat CYP1A1",
  "procedure": "NVS_ADME_rCYP1A1 is a biochemical, single-readout assay that uses extracted gene-proteins from baculovirus-insect cells in a cell-free assay. Measurements were taken 1 hour after chemical dosing in a 96-well plate.NVS_ADME_rCYP1A1 is one of one assay component(s) measured or calculated from the NVS_ADME_rCYP1A1 assay. It is designed to make measurements of enzyme activity, a form of enzyme reporter, as detected with fluorescence intensity signals by Fluorescence technology.Data from the assay component NVS_ADME_rCYP1A1 was analyzed into 1 assay endpoint. This assay endpoint, NVS_ADME_rCYP1A1, was analyzed in the positive analysis fitting direction relative to Acetonitrile as the negative control and baseline of activity. Using a type of enzyme reporter, loss-of-signal activity can be used to understand changes in the enzymatic activity as they relate to the gene Cyp1a1. Furthermore, this assay endpoint can be referred to as a primary readout, because this assay has produced multiple assay endpoints where this one serves a enzymatic activity function. To generalize the intended target to other relatable targets, this assay endpoint is annotated to the cyp intended target family, where the subfamily is xenobiotic metabolism. […]",
  "note": "Results filed as inconclusive are left out. The source made the active and inactive calls. How the source made its calls: active means hit-call score of the fitted dose curve at least 0.9, where 1 is the maximum; inconclusive means response in the unintended direction; inactive means score below 0.9.",
  "data": [
    {"smiles": "C=CCOC(Cn1ccnc1)c1ccc(Cl)cc1Cl", "note": "(stereo unspecified)", "values": [
      {"measurement": "AC50", "value": "7.73 µM (active)"}
    ]}
  ]
}
